The nature of test [1]: HepG2 liver cancer cell viability effects, profiling panel, resazurin fluorescence, 24 h, PK04 Diversity Set (AID 1172). Particulars: higher = more signal.
A short description of test [2]: basal S. cerevisiae growth modulation, no modifier, primary screen, OD600, strain BY4716, 24 h, basal condition (AID 1173). Particulars: OD600, 24 h, higher = more signal, called active from +8 up or from −8 down.
The nature of test [3]: MM1S myeloma cell viability, profiling panel, resazurin fluorescence, basal, 24 h, PK04 Diversity Set (AID 1174).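 Also: MM1S multiple myeloma cell line.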 Particulars: higher = more signal, called active from +8 up or from −8 down.
Test [4] addresses Dihydroorotate dehydrogenase (quinone), mitochondrial (Plasmodium falciparum (isolate 3D7)) (UniProt Q08210). Description: PfDHODH enzyme inhibitors, primary screen, biochemical, C-terminal His tag, absorbance 600 nm (AID 1175).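 Also: recombinant parasite enzyme with a five histidine tag at its C terminus.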 Particulars: DCIP absorbance 600 nm, higher = more signal, called active from +8 up or from −8 down.
Test [5] in a line: P. aeruginosa biofilm formation inhibitors, primary screen, strain PAO1, LB-PBS medium, absorbance 600 nm (AID 1176). Particulars: P. aeruginosa PAO1 growth/biofilm, A600, 12 h; higher = more signal.
Test [6] is described as follows: S. cerevisiae RM11-1a growth modifiers, primary screen, strain RM11-1a, OD600, basal, 24 h (AID 1177).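 Also: cultures grown under basal conditions with no added stressor.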 Particulars: OD600, 24 h, higher = more signal, called active from +8 up or from −8 down.
A short description of test [7]: E. coli acrAB mutant growth effects, primary screen, E. coli filamentation inducers, strain DRC39, OD650, 24 h (AID 1178).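 Also: growth measured as culture turbidity by optical density at 650 nm.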 The note with it: higher = more signal, called active from +8 up or from −8 down.
The nature of test [8]: E. coli acrAB mutant growth effects, primary screen, E. coli filamentation inducers, strain DRC39, OD650, 48 h (AID 1179).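 Also: screen aims at cell division blockers that make cells filament.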 Particulars: E. coli DRC39 delta-acrAB growth, higher = more signal, called active from +8 up or from −8 down.
Test [9] is described as follows: RPMI8226 myeloma cell viability, profiling panel, resazurin fluorescence, basal, 24 h, PK04 Diversity Set (AID 1180).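 Also: RPMI8826 multiple myeloma cell line at 5000 cells per well.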 Particulars: higher = more signal.
For test [10], the target named is E3 ubiquitin-protein ligase XIAP (Homo sapiens) (UniProt P98170). Put plainly: XIAP binders, primary screen, biophysical, small-molecule microarray, fluorescence 635 nm (AID 1181).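 Also: score merges 667 nm emission and signal to noise over triplicate slides.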 Particulars: small-molecule microarray binding, higher = more signal.
Sequence of E3 ubiquitin-protein ligase XIAP (Homo sapiens) (P98170 whole entry, looked up): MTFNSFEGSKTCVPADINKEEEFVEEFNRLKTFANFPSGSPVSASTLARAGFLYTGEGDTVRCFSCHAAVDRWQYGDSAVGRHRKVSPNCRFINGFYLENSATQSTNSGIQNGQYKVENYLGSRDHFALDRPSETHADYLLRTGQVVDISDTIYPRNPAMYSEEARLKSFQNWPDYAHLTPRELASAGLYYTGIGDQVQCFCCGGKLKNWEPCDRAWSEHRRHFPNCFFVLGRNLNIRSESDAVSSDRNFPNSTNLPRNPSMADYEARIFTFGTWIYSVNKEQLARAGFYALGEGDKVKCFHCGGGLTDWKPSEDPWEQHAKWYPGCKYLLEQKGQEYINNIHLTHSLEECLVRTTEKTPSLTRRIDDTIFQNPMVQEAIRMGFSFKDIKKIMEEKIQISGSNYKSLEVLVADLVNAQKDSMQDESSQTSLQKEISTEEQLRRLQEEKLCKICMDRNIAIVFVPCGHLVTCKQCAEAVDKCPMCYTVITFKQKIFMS
The subject of test [11] is XIP peptide (Xip251-270) binding. Put plainly: small-molecule binders of XIP peptide, primary screen, biochemical, small-molecule microarray, fluorescence 635/667 nm, 0.1 µg/mL protein (AID 1182). The note with it: fluorescent protein binding, 635 nm, higher = more signal, called active from +8 up or from −8 down.
Another test has as its system XIP peptide (Xip251-270). Description: small-molecule binders of XIP peptide, primary screen, biochemical, small-molecule microarray, fluorescence 635/667 nm, 0.5 µg/mL protein (AID 1183). The note with it: small-molecule microarray binding, fluorescence 635 nm; higher = more signal.
Test [12] can be described thus: Plasmodium falciparum growth inhibition, primary screen, strain 3D7, DAPI fluorescence, 100 nL (AID 1184).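 Also: parasites grown inside human red blood cells in medium with human serum.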 Particulars: P. falciparum 3D7 growth, 3 d, higher = more signal.
Test [13] has as its target Homeobox protein Hox-A13 (Mus musculus) (UniProt Q62424). Put plainly: inhibitors of HoxA13-DNA binding, primary screen, biochemical, fluorescence polarization, labeled oligonucleotide (AID 1185). Particulars: 15 min, higher = more signal, called active from +8 up or from −8 down.
A short description of test [14]: inhibitors of hydroxyurea-induced Chk1 phosphorylation, primary screen, imaging, HeLa, phospho-Chk1 antibody, percent positive cells (AID 1186). The note with it: hydroxyurea-induced phospho-Chk1 immunofluorescence imaging, higher = more signal.
Test [15] in a line: inhibitors of hydroxyurea-induced Chk1 phosphorylation, primary screen, imaging, HeLa, phospho-Chk1 nuclear intensity (AID 1187). Particulars: hydroxyurea-induced phospho-Chk1 immunofluorescence imaging, higher = more signal.

Z-score and composite z-score data for 9 molecules are collected here from PubChem BioAssay.

The source made the active and inactive calls. Unless noted, no rule for the calls is given here.

Sequence of Homeobox protein Hox-A13 (Mus musculus) (Q62424 whole entry, looked up): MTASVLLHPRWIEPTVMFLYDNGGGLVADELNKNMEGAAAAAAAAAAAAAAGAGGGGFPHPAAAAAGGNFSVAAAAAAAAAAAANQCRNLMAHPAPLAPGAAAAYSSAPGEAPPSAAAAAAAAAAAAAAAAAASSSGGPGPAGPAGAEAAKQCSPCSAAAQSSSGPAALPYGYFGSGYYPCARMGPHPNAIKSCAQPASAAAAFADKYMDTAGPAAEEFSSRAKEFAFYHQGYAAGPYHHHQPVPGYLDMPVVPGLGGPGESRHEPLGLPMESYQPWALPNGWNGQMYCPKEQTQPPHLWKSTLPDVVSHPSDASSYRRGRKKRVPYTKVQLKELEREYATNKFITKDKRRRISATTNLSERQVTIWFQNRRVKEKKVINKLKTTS
Sequence of Dihydroorotate dehydrogenase (quinone), mitochondrial (Plasmodium falciparum (isolate 3D7)) (Q08210 whole entry, looked up): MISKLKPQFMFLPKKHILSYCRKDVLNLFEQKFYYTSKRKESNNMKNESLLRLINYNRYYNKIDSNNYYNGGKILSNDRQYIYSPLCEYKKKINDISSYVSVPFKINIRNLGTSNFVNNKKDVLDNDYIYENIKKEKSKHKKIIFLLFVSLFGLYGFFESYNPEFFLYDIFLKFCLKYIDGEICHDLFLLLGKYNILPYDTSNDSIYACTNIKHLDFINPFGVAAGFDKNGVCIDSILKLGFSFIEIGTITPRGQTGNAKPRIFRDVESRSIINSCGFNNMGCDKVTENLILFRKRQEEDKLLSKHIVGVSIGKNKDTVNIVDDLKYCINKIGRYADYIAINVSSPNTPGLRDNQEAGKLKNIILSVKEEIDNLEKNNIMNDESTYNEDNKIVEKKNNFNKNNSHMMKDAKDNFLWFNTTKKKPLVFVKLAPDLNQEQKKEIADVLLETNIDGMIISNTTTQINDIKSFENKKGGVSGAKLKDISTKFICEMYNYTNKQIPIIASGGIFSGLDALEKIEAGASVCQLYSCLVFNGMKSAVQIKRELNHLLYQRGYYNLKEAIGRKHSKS

Regarding `O=C1C2C=CC(C(O)C(c3ccccc3)c3ccccc3)N(Nc3ccc([N+](=O)[O-])cc3)C2C(=O)N1c1ccccc1` (centres undefined), the z-score in [1] is 0.867; in test [2], 0.852 (inactive); in test [3], 0.0597 (inactive); in test [5], 0.89 (inactive); in [6], 0.601 (inactive); in test [7], -1.12 (inactive). Further, the z-score in test [8] was 0.058 (inactive); in test [9], -1.03; in test [12], 0.535; in test [13], -1.88 (inactive); in test [14], 0.349 (inactive); in test [15], 0.0443 (inactive). Also, the composite z-score is 0.665 (inactive) in test [4], 0.0553 in test [10], -0.0268 (inactive) in [11] and 0.747 in the test on XIP peptide (Xip251-270).

Turning to `O=C1O[C@@H](c2ccccc2)[C@@H](c2ccccc2)N2[C@@H](c3ccc(OCCO)cc3)[C@]3(C(=O)Nc4ccc(C#CCCO)cc43)[C@@H](C(=O)N3CCN(c4ncccn4)CC3)[C@H]12`, the z-score was 1.26 in test [1]; 1.35 (inactive) in test [2]; 0.833 (inactive) in test [3]; 1.55 (inactive) in test [5]; 2.04 (inactive) in [6]; 1.05 (inactive) in test [7]. The z-score in test [8] was 0.17 (inactive); in [9], 2.17; in [12] it was -2.03; in test [13] it was -0.282 (inactive); in test [14] it was 0.396 (inactive); in [15], 0.92 (inactive). Besides, the composite z-score in [4] was -1.58 (inactive); in [10] it was 0.19; in [11], 0.42 (inactive); with XIP peptide (Xip251-270) it was 0.721.

Turning to `CC(C)=C1C(=O)C(c2ccccc2)=C2CN3C(=O)N(CCc4ccccc4)C(=O)[C@]3(Cc3ccccc3)[C@H]21`, the z-score in test [1] is -1.18; in [2] it was 0.66 (inactive); in test [3], -0.692 (inactive); in test [5], 0.178 (inactive); in test [6], 0.071 (inactive); in test [7] it was -0.652 (inactive). Further, the z-score in test [8] was -0.295 (inactive); in test [9], -0.693; in test [12], -0.774; in [13], -0.972 (inactive); in [14], 0.844 (inactive); in test [15], 0.84 (inactive). Moreover, the composite z-score in test [4] is 0.223 (inactive); in [10], -0.122; in test [11] it was -0.315 (inactive); in the test with XIP peptide (Xip251-270) it was -0.78.

For the molecule `COC(=O)Cn1c(C(=O)N2CCCC2)cc2c1C[C@H]1CN(C(=O)c3ccccc3)[C@@](Cc3ccccc3)(C(=O)OC)[C@@H]21`, the z-score in test [1] is -0.103; in test [2] it was 1.37 (inactive); in test [3] it was -0.694 (inactive); in test [5] it was 0.619 (inactive); in test [6], 0.965 (inactive); in test [7], -0.244 (inactive). Also, the z-score in test [8] was 0.172 (inactive); in [9] it was -1.34; in [12], -0.252; in [13] it was -4.99 (inactive); in test [14], -1.29 (inactive); in test [15], -0.687 (inactive). Further, the composite z-score in [4] was 0.0393 (inactive); in test [10], 0.107; in test [11], 0.564 (inactive); in the test on XIP peptide (Xip251-270), 0.535.

As for `CCCC=C(CCC)[C@@H](NS(=O)(=O)c1ccc(C(F)(F)F)cc1)c1ccc(-c2ccccc2)cc1`, the z-score in [1] is 2.18; in [2], 1.05 (inactive); in test [3], 1.14 (inactive); in test [5], -1.16 (inactive); in test [6], 1.41 (inactive); in [7], 0.0852 (inactive). In addition, the z-score was -0.839 (inactive) in test [8]; 0.719 in test [9]; -0.334 in test [12]; -1.61 (inactive) in [13]; -0.208 (inactive) in test [14]; -0.144 (inactive) in test [15]. Also, the composite z-score is 0.472 (inactive) in test [4], 0.0264 in [10], 0.14 (inactive) in [11] and 0.0936 in the test on XIP peptide (Xip251-270).

`C=C(CCCC)/C(=C/C[C@@H](OC(=O)c1ccncc1)c1ccc(CO)o1)c1cnc2ccccc2c1`: the z-score in [1] is -0.0346; in test [2] it was -1.95 (inactive); in test [3] it was 0.82 (inactive); in test [5], 0.154 (inactive); in test [6] it was -0.27 (inactive); in [7] it was 0.698 (inactive). Further, the z-score is 0.29 (inactive) in test [8]; 0.501 in test [9]; -0.573 in [12]; -4.65 (inactive) in test [13]; 0.222 (inactive) in [14]; -0.125 (inactive) in test [15]. Further, the composite z-score was -7.54 (inactive) in [4], 0.451 in test [10], 0.518 (inactive) in test [11] and 0.776 in the test on XIP peptide (Xip251-270).

For the molecule `O=C1O[C@H](c2ccccc2)[C@H](c2ccccc2)N2[C@H]1[C@@H](C(=O)Nc1nc3ccccc3s1)[C@]1(C(=O)Nc3ccc(C#CC4(O)CCCCCC4)cc31)[C@H]2c1ccc(O)cc1`, the z-score was -0.629 in [1]; -0.945 (inactive) in test [2]; -1.55 (inactive) in [3]; 1.44 (inactive) in test [5]; -0.124 (inactive) in test [6]; -0.492 (inactive) in [7]. The z-score was -0.716 (inactive) in test [8]; -1.36 in test [9]; -0.416 in [12]; -1.04 (inactive) in [13]; 0.313 (inactive) in [14]; 0.634 (inactive) in test [15]. The composite z-score is 0.0022 (inactive) in [4], -0.0426 in test [10], 2.76 (inactive) in test [11] and 0.844 with XIP peptide (Xip251-270).

As for `COc1cc(Cc2cc3c(c(CCc4ccccc4)n2)[Si](C(C)C)(C(C)C)OC3)cc(OC)c1OC`, the z-score is 1.47 in test [1]; -0.0438 (inactive) in [2]; 0.273 (inactive) in [3]; 0.726 (inactive) in test [5]; 0.404 (inactive) in test [6]; -0.171 (inactive) in test [7]. Also, the z-score was 0.365 (inactive) in test [8]; 0.815 in [9]; -2.33 in test [12]; -3.47 (inactive) in [13]; -0.0504 (inactive) in [14]; -0.0848 (inactive) in [15]. For the same molecule, the composite z-score is -0.606 (inactive) in test [4], 0.107 in test [10], -0.521 (inactive) in [11] and -0.122 with XIP peptide (Xip251-270).

Consider `CN1C(=O)C2C=CC(C(O)C3CC=CCC3)N(Nc3ccccc3)C2C1=O` (centres undefined), for which the z-score is -0.488 in test [1]; 0.122 (inactive) in [2]; -0.533 (inactive) in [3]; 0.847 (inactive) in test [5]; 0.0862 (inactive) in [6]; -1.11 (inactive) in [7]. The z-score was -0.196 (inactive) in test [8]; -0.568 in test [9]; 0.235 in test [12]; -3.96 (inactive) in [13]; 0.202 (inactive) in test [14]; 0.25 (inactive) in test [15]. In addition, the composite z-score is 0.0707 (inactive) in test [4], 0.301 in test [10], 0.769 (inactive) in [11] and 0.795 in the test on XIP peptide (Xip251-270).
